Test results from PubChem BioAssay AID1259415 (National Center for Advancing Translational Sciences (NCATS), 2018).
Several values for one entry are separate records, joined by “and”; a condition that tells them apart may be missing. Identical values can stand only once. The campaign covered roughly 410,000 compounds. About 18,000 (4.4%) were called active. Roughly 7% stayed inconclusive and do not appear here. Cut-off read from the data, not from the text of the source: active = activity change below about -60%; inconclusive = no clear call, values can overlap the other calls; inactive = above about -39%. Many of the other results were omitted from the sample, so actives are more common in it than they were. Some compounds were tested as several samples or in several runs, with calls that do not always agree.

Experiment: qHTS Assay for inhibitors of the human cytomegalovirus (HCMV)
Details: HFF cells, HCMV-luciferase reporter, 72 h; at 57.5 µM; stronger effect = lower value
Outline: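 Steps: HFFs plated, 16 h 37C; compounds added; HCMV-luciferase added to MOI 1 PFU/cell; 72 h 37C; OneGlo reagent, 5 min room temperature; luminescence read, normalized to controls.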
% is set by controls: 0 for no effect and ±100 for the full control effect.

Row | SMILES | activity change, negative = inhibition
1 | O=c1[nH]c2ccccc2n1C1CCN(C(c2ccnc3ccccc23)c2nnnn2Cc2ccccc2)CC1 (centres undefined) | -61.4% (active)
2 | O=C(Cn1c[n+](CC(=O)c2ccc([N+](=O)[O-])cc2)cn1)c1ccc([N+](=O)[O-])cc1 | -34.4% (inactive) and -92.6% (active)
3 | CC1=CC(C)(C)Nc2ccc(OC(=O)CN3C(=O)C4CCCCC4C3=O)cc21 (centres undefined) | -63% (active)
4 | CCc1nn(CC(=O)N2CCN(c3ccc(Cl)cc3)CC2)c(=O)c2cc3occc3n12 | -13.8% (inactive)
5 | CC(C)C[C@H]1CN([C@@H](Cc2ccccc2)CN2CCC[C@@H]2CN2C(=O)C(=O)NC[C@@H]2Cc2ccc(O)cc2)C(=O)C(=O)N1CCc1ccccc1 | -26.7% (inactive)
6 | CCC(=O)N1CCc2cc(Br)cc(S(=O)(=O)CCC(=O)N3CCN(c4ccc(F)cc4)CC3)c21 | 25.8% (inactive)
7 | Cc1cccc(N=C2SC(C)CN2C(=O)CN2C(=O)NC3(CCCC3)C2=O)c1 (centres undefined) | 0.641% (inactive)
8 | COc1ccc(F)cc1C(=O)COC(=O)c1n[nH]c(=O)c2ccccc12 | 49.5% (inactive)
9 | CCN(CC)CCNc1ncnc2c1cnn2-c1cc(Cl)ccc1C | -19.7% (inactive)
10 | COc1ccc(C2=NS(=O)(=O)N(C)C(C(=O)NC(C)c3ccccc3)=C2)cc1 (centres undefined) | -13.9% (inactive) and -20.9% (inactive)
11 | CCOc1ccc(C(CC(=O)O)NC(=O)COc2ccccc2)cc1 (centres undefined) | 36.3% (inactive)
12 | COc1cccc2c(C)c(C(=O)O)[nH]c12 | -2.81% (inactive)
13 | Cc1ccccc1CNC(=O)CCc1cn(Cc2ccccc2C)c2ccccc12 | -37.2% (inactive)
14 | CCOc1ccccc1NC(=O)Cn1c(=O)n(Cc2ccco2)c(=O)c2sc3ccccc3c21 | 30.3% (inactive)
15 | O=c1[nH]c2ccccc2n1C1CCN(CCOc2ccccc2)CC1 | -29.7% (inactive)
16 | CCn1c(=O)c(=O)n(CC)c2cc(N3CCCCC3)c(NC(=O)c3cccc(F)c3)cc21 | -12.9% (inactive)
17 | CCOc1cc(-c2noc(CCC(=O)N3CCOCC3)n2)ccc1OC | 2.89% (inactive)
18 | COc1ccc(CCNc2ncnc3c2cnn3-c2ccc(C)cc2)cc1 | -8.18% (inactive)
19 | Cc1ccc(F)cc1S(=O)(=O)N1CCC(c2nc3ccccc3s2)CC1 | -23.3% (inactive)
20 | CN(c1cccc(NC(=O)c2ccc(CN3CCc4ccccc4C3)cc2)c1)S(C)(=O)=O | -74.1% (active)
21 | Cc1c(Cl)cccc1NC(=O)CCS(=O)(=O)c1ccc2c(c1)oc(=O)n2C | -4.78% (inactive)
22 | COc1ccc(CNc2nc(-c3ccc(Cl)cc3)cc(C(F)(F)F)n2)cc1 | -7.09% (inactive)
23 | CSCCC(c1nnnn1C(C)(C)C)N1CCC(n2c(=O)[nH]c3ccccc32)CC1 (centres undefined) | -37.7% (inactive)
24 | COc1cc(NC(=O)c2nc3ccccc3nc2C)cc(OC)c1OC | 22.8% (inactive)
25 | O=C1CCC[C@H]2[C@@H](Cc3ccccc3)[C@@H](NS(=O)(=O)c3ccc([N+](=O)[O-])cc3[N+](=O)[O-])CC[C@]23CCCN13 | -34.8% (inactive)
26 | CC1CCCN(S(=O)(=O)c2ccc(C(=O)Nc3nnc(-c4ccncc4)o3)cc2)C1 (centres undefined) | -96.5% (active)
27 | Cc1cc(NC(=O)CCC(=O)N(CC(=O)NCC2CCCO2)c2ccccc2)no1 (centres undefined) | -24.8% (inactive)

Row | SMILES | activity change, negative = inhibition
28 | COc1c(Cl)cc(Cl)cc1C(=O)Nc1cccc2cccnc12 | 33.4% (inactive)
29 | Cc1ccc(C)c(Cn2c(C(=O)O)c(CNCc3cccs3)c3ccccc32)c1 | -8.87% (inactive)
30 | COc1ccc(N2CCN(Cc3nc4c(c(=O)[nH]c(=O)n4C)n3Cc3ccc(Cl)cc3)CC2)cc1 | -12.8% (inactive)
31 | O=C(C1CCC(Cn2c(=O)c3sccc3n(Cc3ccccc3F)c2=O)CC1)N1CCCCC1 (centres undefined) | 3.01% (inactive)
32 | COC(=O)c1cc(NC(=O)c2nn(C)c(=O)c3ccccc23)cc(C(=O)OC)c1 | -10.5% (inactive)
33 | C=Cc1ccc(Cn2c(C(=O)O)c(CNC3CCCC3)c3ccc(C)cc32)cc1 | -2.87% (inactive)
34 | CCN(CC)c1ccc(NC(=O)CN2CCN(CC(=O)Nc3ccc(Cl)cc3)CC2)cc1 | 18% (inactive)
35 | O=C(NC1CCCCC1)C1CC(=O)N(CCc2ccccc2)C1 (centres undefined) | -109% (active)
36 | CN1CCC[C@@H]1CCO[C@](C)(c1ccccc1)c1ccc(Cl)cc1 | -62.4% (active)
37 | O=C(COC(=O)CN1C(=O)C2CCCCC2C1=O)Nc1ccc(F)c(F)c1F (centres undefined) | -3.46% (inactive)
38 | O=C(NCCc1ccccc1)c1ccc2c(c1)N(Cc1ccc(F)cc1)C(=O)c1ccccc1S2(=O)=O | 10.3% (inactive)
39 | COc1ccc(-c2nc(C)c(CCNC(=O)c3ccc(C(F)(F)F)cc3)s2)cc1OC | 14.8% (inactive)
40 | COc1ccc(NC(=O)C2=CC(c3ccc(OC)c(OC)c3)=NS(=O)(=O)N2C)cc1 | -70.9% (active)
41 | COc1ccc2c(c1)CCc1c(C(=O)Nc3cc(C)ccc3O)noc1-2 | -8.9% (inactive)
42 | CC(=O)N1CCC(C(=O)OCc2ccc(Cl)cc2)(c2ccccc2)CC1 | 7.78% (inactive)
43 | COc1ccc(-c2noc(-c3ccc(N4CCN(c5ccccc5)CC4)c([N+](=O)[O-])c3)n2)cc1OC | 14.1% (inactive)
44 | COc1ccc(C(=O)Nc2onc3c2CCCC3)cc1 | 1.09% (inactive)
45 | Cc1ccc(O)c(NC(=O)c2cc(-c3ccc(F)cc3)no2)c1 | -17.5% (inactive)
46 | CCOc1ccc(CNCc2c(C(=O)O)c(C)n(Cc3cccc(OC)c3)c2C)cc1OC | -14.2% (inactive)
47 | CCOc1cc(-c2noc(CCCC(=O)NC3CCCCC3)n2)ccc1OC | -89.7% (active)
48 | CCOC(=O)c1cccc(NC(=O)C2CCCN(S(=O)(=O)c3cnc[nH]3)C2)c1 (centres undefined) | -78.2% (active)
49 | COc1ccc(CNC(=O)Cn2nnc(-c3ccccc3F)n2)cc1 | -0.694% (inactive)
50 | COc1cc(NC(=O)C2=CC(c3ccc(C)cc3)=NS(=O)(=O)N2C)cc(OC)c1OC | 8.94% (inactive)
51 | CC(=O)c1cccc(NC(=O)c2nc(-c3ccccc3)n(-c3cccc(C)c3)n2)c1 | -18.5% (inactive)
52 | O=C(CC(n1cncn1)C(Cl)(Cl)Cl)c1ccc([N+](=O)[O-])cc1 (centres undefined) | -0.398% (inactive)
53 | CC(C)(O)C#Cc1ncc(C(F)(F)F)cc1Cl | -30.8% (inactive)
54 | COC(=O)[C@]1(S(=O)(=O)c2ccccc2)C[C@@H]2ON=C(c3ccc(OC)cc3)[C@@H]2C1 | 13.3% (inactive)
